# Measured values: ChEMBL document CHEMBL1157539, “Thousands of chemical starting points for antimalarial lead identification” (Nature, 2010)
# Test system: Plasmodium falciparum
# Test: GSK_TCMDC: Inhibition of Plasmodium falciparum 3D7 in whole red blood cells, using parasite LDH activity as an index of growth. Test compounds present at 2uM
# Assay type: functional
row,SMILES,Inhibition [%]
1,CO/C(=C\C=C\c1cc2cc(Cl)c(Cl)cc2[nH]1)C(=O)NCCCN1CCN(c2cccc(CCCO)c2)CC1,90
2,Cc1cc(CN2CC[C@H](NC(=O)c3ccc(Cl)c(Cl)c3)C2)ccc1OCCN1CCCC1.O=C(O)C(F)(F)F,100
3,O=C(N[C@@H](Cc1ccccc1)C(=O)NCCN1CCOCC1)c1ccc(O)c(-c2ccc(Cl)c(Cl)c2)c1,97
4,CCCc1nc2c(N3CCCN(C(=O)NC4CCCCC4)CC3)cccc2n1Cc1ccccn1,89
5,Cc1ccc2[nH]c(-c3cc(-c4cccc(C#N)c4)cnc3N)nc2c1.O=C(O)C(F)(F)F,100
6,CC(C)c1ccc(S(=O)(=O)N(c2ccc3c(c2)OCO3)C2CCN(Cc3ccccc3)C2)cc1 (stereo not given),100
7,CCCCc1ccc(-c2ccc3[nH]c(C)c(Br)c(=O)c3c2)cc1,97
8,O=C(Nc1cccc(-c2cccc(-c3nc4cc(C(F)(F)F)ccc4[nH]3)c2)c1)c1cccnc1,100
9,O=C(Nc1cccc(F)c1)N[C@H]1CCN(CCCCCNC(=O)C2CC2c2ccc(Cl)c(Cl)c2)C1 (stereo not given in full),90
10,Cc1[nH]c(C)c(-c2ccc(-c3ccc(F)cc3)nc2)c(=O)c1Br,97
11,CN1CCN(CCCN(Cc2ccc(-c3ccc(CNCc4ccc5c(c4)OCO5)cc3)cc2)C(=O)CCC2CCCC2)CC1.O=C(O)C(F)(F)F,99
12,COc1ccccc1N=C1SC(=Cc2cn(CC(=O)N3CCCc4ccccc43)c3ccccc23)C(=O)N1C1CCCCC1,100
13,O=C(NC1CCN(CCN2CCC(c3cn(CCO)c4ccccc34)CC2)CC1)c1ccc(-c2ccc(C(F)(F)F)cc2)cc1,98
14,Cl.O=C(/C=C/c1ccc(Cl)c(Cl)c1)N1CCC(CCN2CCC(c3c[nH]c4cnccc34)CC2)CC1,100
15,O=C(Nc1ccc2c(c1)CN(Cc1ccc(N3CCCC3)o1)CCC2)c1ccoc1.O=CO,89
16,CCCc1ccc(NC(=O)c2ccc(CN3CCCN(Cc4ccc(OC)cc4)CC3)cc2)cc1.O=C(O)C(F)(F)F,81
17,Oc1ccc2[nH]c(-c3ccc(OC(F)(F)F)cc3)nc2c1CNC1CCCC1,99
18,COc1ccc(CN(C)CC(O)COc2ccc(NC(=O)c3cccc4c(=O)c5cccc(OC)c5[nH]c34)cc2)cc1OC (stereo not given),93
19,Cc1ccnc(NC(=O)c2cc(-c3cccc([N+](=O)[O-])c3)nc3onc(C)c23)c1,91
20,CCN(CC)CCCC(C)Nc1c(-c2ccc(Br)cc2)cnc2ccccc12 (stereo not given),100

row,SMILES,Inhibition [%]
1,CC(=O)N1N=C(c2ccc(Cl)cc2)Sc2c1nc(-c1ccccc1)n2C(C)=O,100
2,CCc1cc2c(O)c([N+](=O)[O-])c(=O)oc2cc1OCCCCCOc1cc2oc(=O)c([N+](=O)[O-])c(O)c2cc1CC,99
3,O=C(O)C(F)(F)F.O=C1CCCN1CCCNCc1ccc(-c2ccc(-c3nc4cc(F)ccc4[nH]3)s2)cc1,100
4,CC(C)(C)Oc1ccc(CC2NC3(C(=O)N(Cc4ccc(C(C)(C)C)cc4)c4ccccc43)C3C(=O)N(c4ccc(Br)cc4)C(=O)C23)cc1 (stereo not given),94
5,N#Cc1cc([N+](=O)[O-])ccc1-n1nc(-c2cccc(Cl)c2)n(CC2CCCO2)c1=S (stereo not given),91
6,OCCN1CCN(C(=S)NC2CCCCC2)CC1,93
7,C=CCOC(=O)N1CCC(CNCc2cccc(-c3ccc(-c4nc5ccccc5[nH]4)s3)c2)C1.O=C(O)C(F)(F)F (stereo not given),99
8,NC1CCN(Cc2ccc(-c3ccc(-c4nc5ccccc5[nH]4)cc3)cc2)C1.O=C(O)C(F)(F)F (stereo not given),100
9,CCn1c(C)cc(C=C2SC(=Nc3ccccc3)NC2=O)c1C,90
10,O=C(Nc1cccc(C(F)(F)F)c1)NC1CCN(c2ccnc3ccccc23)CC1.O=C(O)C(F)(F)F,100
11,O=C(c1cccc(-c2noc(C(F)(F)F)n2)c1)N1CCN(c2ccncc2)CC1,90
12,C=CCOC(=O)N1CCC(CNCc2ccc(-c3cccc(-c4nc5cc(F)ccc5[nH]4)c3)cc2)C1.O=C(O)C(F)(F)F (stereo not given),100
13,CCOc1ccc2[nH]c(C)cc(=NN=Cc3ccccc3)c2c1,96
14,CCCc1cc(Cc2cnc(N)nc2N)ccc1OCCCCCC(=O)O.Cl,97
15,COc1cc2nccc(Nc3ccc(OCc4ccc(NC(C)=O)cc4)cc3)c2cc1OC.Cl,100
16,CN(C)Cc1cc2c(O)c(Cc3ccccc3)ccc2o1,85
17,Br.Oc1ccc(CNCCCCCCNCCc2ccc(Cl)cc2)cc1O,94
18,Cn1c(Nc2cc(C(C)(C)C)on2)nc2cc(Nc3ccnc(Nc4ccc(CS(C)(=O)=O)cc4)n3)ccc21,100
19,COc1cc2nc(N(C)C)nc(Nc3ccc4c(cnn4Cc4ccccc4)c3)c2cc1OC,100
20,CC(=O)Nc1ccc2[nH]cc(C3CCN(CCC4CCN(C(=O)/C=C/c5ccc(Cl)c(Cl)c5)CC4)CC3)c2c1,95
